Most compounds without a hit are left out; they make up all but 9.1% or so of the library.
M1 antagonist: antagonists of rat M1 muscarinic receptor | P08482 | CHO-M1 cells, Fluo-4 calcium, ACh EC80 antagonist mode; hits give low values | B-score at 10 µM | 64,000 compounds, 3.4% hits;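 active = calcium fluorescence response, raw or row-and-column corrected B-score, differing from the plate sample mean either way at a set confidence level, mostly lower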
D1 mod: D1 dopamine receptor (human) allosteric modulation; P21728; HEK293 D1, CRE-luciferase, dopamine EC30 potentiation; actives deviate in either direction; B-score at 10 µM; 58,000 compounds, 5.9% hits; AID 641;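 active = luminescence count or its row- and column-corrected plate score outside the 99.7% band of the plate's sample wells, on either side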
Target sequence (P21728 whole entry, looked up): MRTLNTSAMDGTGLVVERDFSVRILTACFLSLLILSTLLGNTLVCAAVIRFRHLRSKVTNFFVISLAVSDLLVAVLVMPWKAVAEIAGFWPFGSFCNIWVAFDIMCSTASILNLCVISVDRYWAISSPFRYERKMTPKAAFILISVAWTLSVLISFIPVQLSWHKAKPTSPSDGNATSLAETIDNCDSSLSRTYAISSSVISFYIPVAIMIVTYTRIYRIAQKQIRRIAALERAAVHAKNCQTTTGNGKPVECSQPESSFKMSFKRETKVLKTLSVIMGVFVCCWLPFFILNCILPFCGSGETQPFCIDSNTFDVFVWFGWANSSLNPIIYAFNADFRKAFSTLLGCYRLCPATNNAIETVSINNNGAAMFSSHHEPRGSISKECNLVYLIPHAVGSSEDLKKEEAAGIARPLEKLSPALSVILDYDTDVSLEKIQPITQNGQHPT
Htt clearance: mutant huntingtin protein clearance; 47,000 compounds, 0.42% hits; inhibition, % at 1.5 µM; HeLa Exon1htt(103Q)mCFP, aggregate imaging; zero = plate's median compound well;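 active = inhibition of aggregate fluorescence above about 70%, also judged a hit by eye on the cell image, limit read from the data, passing the limit was not always enough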;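 note: cells exposed to compound for three days before fixation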
M1 ag: activates the M1 muscarinic receptor | AID 626 | CHO-M1 cells, Fluo-4 calcium fluorescence, agonist mode; hits give high values | B-score at 10 µM | 64,000 compounds, 3% hits;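 active = fluorescence rise, raw or as B-score row- and column-corrected plate score, outside the 99.7% band of its plate's samples, either direction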
An asterisk follows results filed as active; i = inactive; u = inconclusive; x = no result given.

SMILES | M1 antagonist | D1 mod | Htt clearance | M1 ag
COC(=O)Cc1[nH]nc2c1C(c1cccc(OC)c1OC)C(C#N)=C(N)O2 (configuration not stated) | -0.017 | 0.007 | x | -0.11
CCCn1c(SCC(=O)N2CCN(c3ccc(OC)cc3)CC2)nc2c1c(=O)n(C)c(=O)n2C | -0.45 | -5.2* | -22 | 9.6*
CC(=O)N1CCC(N(C(=O)Nc2ccc(C)c(C)c2)C2CCCC2)CC1 | 3* | 0.5 | -40 | 1.5
COc1ccc(-c2noc(CN3CCN(c4ccccc4)CC3)n2)cc1 | 0.56 | -0.32 | x | -1
O=C(NCC1(c2ccccc2)CCCC1)C(=O)N1CCOCC1 | x | x | -1 | x
CCN(CC)c1nc2ccccc2c(N)c1-c1ccccc1 | x | x | 3 | x
CCCCn1c(=O)[nH]c(=O)c2c1nc(CN1C(=O)c3ccccc3S1(=O)=O)n2CCC | 0.47 | 9.8* | x | -0.41
O=C(N/C(=C/c1ccc(Br)cc1)c1nc2ccccc2[nH]1)c1ccco1 | x | x | 80* | x
CC1(C)CC(=O)C2=C(C1)OC1=C(C(=O)CC(C)(C)C1)C2c1ccc(O)cc1O | -0.025 | -2 | -4 | 158*
CCOC(=O)C1=C(C)NC(SCC(=O)Nc2cc(C)on2)=C(C#N)C1c1cccs1 (configuration not stated) | 0.46 | -5.3* | 37 | -0.31
CC(C)(C)NC(=O)C(c1ccccn1)N(C(=O)C1CSC(=O)C1)c1ccc(F)cc1 (configuration not stated) | x | x | 69 | x
CCSc1nnc(-c2cccc(S(=O)(=O)N(CC)CC)c2)n1Cc1ccccc1 | -1.6 | -0.83 | x | 10*
Cc1nc(CCNC(=O)COc2ccccc2)cs1 | -0.082 | 0.62 | 74* | 0.78
CCOc1ccc2nc(NC(=O)Nc3cccs3)sc2c1 | -0.021 | -3.8* | x | -5e-05
COc1ccc(Nc2nc(N3CCCC3)c3ccccc3n2)cc1 | -0.21 | -6.9* | x | -0.89
Cc1nc2ccccc2c2oc(C(=O)N3CCN(C(=O)c4ccco4)CC3)cc12 | 0.68 | 1.2 | x | -0.41
O=C(NC1CCCCC1)NC1(C(=O)N2CCN3CCCC3C2)CCCCC1 (configuration not stated) | -0.78 | -3* | 54 | -0.025
O=C(CSC1=NCCS1)N1CCOCC1 | 2.1* | x | x | -1.5
CSc1nnc2c3c4c(sc3c(=O)n(-c3ccccc3)n12)CC(C)(C)OC4 | 0.049 | 5.9* | -34 | 0.83
Cc1nn(-c2ccccc2)c(Cl)c1C(=O)Nc1nnc(C2CCCC2)s1 | 0.38 | -0.55 | x | -0.099
COc1cc2[nH]c3c(N4CCN(c5ccc(Cl)cc5)CC4)ncnc3c2cc1OC | 0.14 | x | 43 | -0.04
CC1CCCC(C)N1c1nnc(N)s1 (configuration not stated) | -0.092 | -0.0033 | x | -0.14
CCOC(=O)Nc1c(C)n(C)n(-c2ccccc2)c1=O | -1.3 | 2 | x | 1.3
c1ccc(CNc2nnnn2-c2ccccc2)cc1 | x | x | -38 | x
Brc1ccc(-c2nnc3sc(CN4CCc5ccccc5C4)cn23)cc1 | 0.68 | 1.6 | x | -0.58
SMILES | M1 antagonist | D1 mod | Htt clearance | M1 ag
Cc1ccc(-c2csc3nnc(SCC(=O)NCc4ccc5c(c4)OCO5)n23)cc1 | -0.25 | 19* | -3 | 8.7*
Cc1ccc(CNC(=O)CCS(=O)(=O)c2cc(Br)cc3c2N(C(=O)C2CC2)CC3)o1 | 0.39 | 1 | x | 0.071
CSc1nc(N2CCOCC2)c2c3c(sc2n1)CCC3 | 0.097 | 8.5* | 1 | 0.089
Nc1c(S(=O)(=O)c2cccc(Cl)c2)c2nc3ccccc3nc2n1/N=C/c1ccc(O)c(O)c1 | 0.72 | 0.18 | x | 0.21
CCOc1ccc(N2C(=O)CN=C2Nc2ccccc2F)cc1 | x | x | 97* | x
O=C(Nc1ccc(NC(=O)c2ccco2)nc1)c1ccccn1 | 1.3 | -4.1* | x | 1.6
CC1CC(C)CN(c2nc3c(c(=O)n(C)c(=O)n3C)n2CCSc2nc3ccccc3o2)C1 (configuration not stated) | -0.97 | -0.21 | x | 1.4
COCCn1nnnc1C(c1ccc(Cl)cc1)N1CCSCC1 (configuration not stated) | x | 0.56 | -35 | x
COC(=O)CC(=O)Cc1nc(N)nc(Nc2ccc(C)c(C)c2)n1 | 0.57 | -5.4* | x | -0.77
Cc1ccc(N(C)C(=O)N2CCN(S(=O)(=O)c3ccc(C)c(C)c3)CC2)cc1 | x | x | 12 | x
COc1cc(C2C(C#N)=C(N)Oc3cc(C)oc(=O)c32)ccc1OC(=O)N1CCOCC1 (configuration not stated) | x | -3.7* | x | x
Cc1c(-c2cccs2)[n+](=O)c2c(n1[O-])CCCCC2 | 0.53 | -0.44 | 1 | 0.65
CCOC(=O)c1nnn(-c2nc(N3CCCC3)nc(N3CCCC3)n2)c1-c1ccccc1 | -0.027 | 2.3 | 32 | -0.21
COc1ccc(-c2nnc3ccc(SCC(=O)N4CCN(c5ccccc5)CC4)nn23)cc1OC | -0.13 | -0.49 | x | 6*
Cc1csc(NC(=O)CSc2nnc(-c3ccncc3)n2C)n1 | -0.41 | 0.35 | 18 | -0.39
Nc1nc(-c2ccccc2)cc(C(F)(F)F)n1 | -0.07 | 27* | x | 1.2
COc1ccc(CNC(=O)CSc2nnnn2-c2ccc(O)cc2)cc1 | -0.13 | -0.33 | u | -0.024
CCOc1cc(NC(=O)c2ccco2)c(OCC)cc1NC(=O)c1cc(OC)c(OC)c(OC)c1 | -1.2 | -5* | -70 | 2.9
O=C(NCc1ccccc1)N[C@@H](Cc1c[nH]c2ccccc12)C(=O)O | 0.18 | -0.64 | x | 1.1
CCOC(=O)C(=O)Nc1nnc(Cc2ccc(OC)c(OC)c2)s1 | x | x | 38 | x
CC(OC(=O)c1ccncc1)C(=O)Nc1cccc(Cl)c1 (configuration not stated) | -0.052 | x | -23 | -1
CCOc1ccc(NC(=O)c2ccco2)cc1 | 0.14 | -4.8* | -54 | 0.0085
CCOC(=O)c1ccc2nc(NC(=O)c3ccco3)sc2c1 | -1.2 | -4.8* | 29 | -0.89
CCOc1ccc2nc(NC(=O)c3ccoc3C)sc2c1 | -0.054 | -5.6* | x | 0.37
O=C(N/N=C1\CCCc2ccccc21)C(O)c1ccccc1 (configuration not stated) | x | x | 8 | x
SMILES | M1 antagonist | D1 mod | Htt clearance | M1 ag
COc1ccc(CN(C(=O)c2cnccn2)C(C(=O)NC(C)(C)C)c2cc(OC)c(OC)c(OC)c2)cc1 (configuration not stated) | x | x | 70* | x
O=C(Nc1ccc(NC(=O)C2CCCCC2)cn1)c1ccco1 | -0.0023 | -3.2* | 18 | 0.018
c1ccc(-c2nnc(-c3ccccn3)nn2)nc1 | 0.31 | -5.5* | x | 0.3
NC(=O)C1CCN(CCCNC2CC(=O)N(Cc3ccc(N4CCCC4=O)cc3)C2=O)CC1 (configuration not stated) | 0.075 | -0.42 | -33 | 4.2*
c1ccc(Nc2nc(-c3cccnc3)cs2)nc1 | 0.66 | 0.84 | -11 | -2.7*
CC1CCCN(S(=O)(=O)c2ccc3c(c2)CCN3C(=O)C2CCC2)C1 (configuration not stated) | 1.5 | -4.1* | x | -1.1
CC(=O)OCn1nnc2ccccc2c1=O | 0.42 | 0.18 | -100 | 0.52
CCOC(=O)/C(C(C)=O)=C1/OC(=O)c2ccccc21 | x | x | 16 | x
Cc1ccc(CCNC(=O)c2coc3nc4ccccc4nc23)cc1 | 0.042 | -0.12 | 7 | -1.3
Cc1cccc(-n2ncc3c(NCCc4ccc(S(N)(=O)=O)cc4)ncnc32)c1 | 0.093 | -6.9* | x | -1.6
Cc1nnc(SCC(N)=O)n1CCc1ccccc1 | x | x | 71* | x
c1coc(-c2nc3c4c5c(sc4ncn3n2)CCCC5)c1 | 0.68 | 0.099 | -46 | -0.83
Cc1cccc(NC(=O)C2CCN(S(=O)(=O)c3cccc4cccnc34)CC2)n1 | 0.54 | 0 | -5 | -0.028
